Test results: PubChem BioAssay AID540277 (National Center for Advancing Translational Sciences (NCATS), 2011)
The whole screen tested about 320,000 compounds, of which about 55 (0.02%) were called active. Another 3% or so got no clear call; they are omitted. Rule as the data show it: active = potentiation above about 80%; inconclusive = between about 30% and that limit; inactive = weaker than that. The full list was thinned out, with actives kept by preference.

Target: Transient receptor potential cation channel subfamily V member 1 (Homo sapiens) (UniProt Q8NER1)
Assay: HTS Assay for Compounds that Act as Potentiators of the Vanilloid Receptor 1; also: 0% is about no effect
Conditions: TRPV1-expressing cells, Fluo-8 calcium influx, capsaicin EC20 potentiation; at 8.33 µM; hits give high values
From the text: The transient receptor potential ion channel, family V, number 1, (TRPV1) is one of the most important molecular transducers of painful stimuli and a potential target for analgesic drug development. Although recent clinical trials with orthosteric antagonists have not produced a successful drug because of a hyperthermia side effect and their tendency to block thermal noxious pain, this ion channel is undeniably well placed in the pain pathway, and the idea of blocking pain signals before they enter the CNS is an excellent concept and of proven efficacy when TRPV1 agonists are used. We propose a new approach involving allosteric modulation to impose an activity-dependent constraint within the context of inflammation and tissue damage that would alter the responsiveness of the channel in a way that an orthosteric vanilloid antagonist cannot achieve. We believe that the allosteric modulator approach has not been explored for this target. The main goal of this proposal is to identify additional, new, potent allosteric modulators of TRPV1 that can be used to investigate TRPV1 function. Our recent report provides evidence of proof of concept, but the compounds are just at the edge of utility in terms of potency. […] The question of whether they can be used as analgesic agents is complex, but if suitable compounds are identified then testing for analgesic properties will be conducted. NIH Chemical Genomics Center [NCGC] NIH Molecular Libraries Probe Centers Network [MLPCN] MLPCN Grant: MH089480-1A1 Assay Submitter (PI): Michael Iadarola, National Institute of Dental and Cranofacial Research
Upon TRPV1 activation in TRPV1 cells, the channel opens and extracellular cations flow through the channel into the cytosol. A calcium binding dye (Fluo-8) becomes fluorescent when bound to calcium. This dye is pre-loaded into cells and is used as a marker for calcium influx. The amount of accumulated calcium is precisely quantified using the FDSS kinetic reader and the calcium dye. For the HTS assay, freshly prepared cells are plated at a density of 2000/well in 3 ul medium in 1536-well plates and cultured overnight at 35.5C. Cells will be loaded with 1 ul of the homogeneous calcium dye (ABD Bioquest) at room temperature for 40 to 90 minutes. Plates will be loaded into the FDSS kinetic reader and a 1 sec / cycle for 10 second baseline signal will be measured. Compound library will then be added with a pintool at 23 nl and measured kinetically for 3 minutes. This portion of the read is considered the agonist portion of the screen. Following the 3 minutes of incubation, an on board pipettor will deliver 1 ul of capsaicin for a final concentration equal to the EC20. Signal will be measured kinetically for an additional 2 minutes. This portion of the read is considered the allosteric enhancer portion of the screen. The FDSS reader has a standard filter set capable of measuring calcium bound Fluo-8 (ex=480 and em=520 nm).

Sequence of Transient receptor potential cation channel subfamily V member 1 (Homo sapiens) (Q8NER1 whole entry, looked up): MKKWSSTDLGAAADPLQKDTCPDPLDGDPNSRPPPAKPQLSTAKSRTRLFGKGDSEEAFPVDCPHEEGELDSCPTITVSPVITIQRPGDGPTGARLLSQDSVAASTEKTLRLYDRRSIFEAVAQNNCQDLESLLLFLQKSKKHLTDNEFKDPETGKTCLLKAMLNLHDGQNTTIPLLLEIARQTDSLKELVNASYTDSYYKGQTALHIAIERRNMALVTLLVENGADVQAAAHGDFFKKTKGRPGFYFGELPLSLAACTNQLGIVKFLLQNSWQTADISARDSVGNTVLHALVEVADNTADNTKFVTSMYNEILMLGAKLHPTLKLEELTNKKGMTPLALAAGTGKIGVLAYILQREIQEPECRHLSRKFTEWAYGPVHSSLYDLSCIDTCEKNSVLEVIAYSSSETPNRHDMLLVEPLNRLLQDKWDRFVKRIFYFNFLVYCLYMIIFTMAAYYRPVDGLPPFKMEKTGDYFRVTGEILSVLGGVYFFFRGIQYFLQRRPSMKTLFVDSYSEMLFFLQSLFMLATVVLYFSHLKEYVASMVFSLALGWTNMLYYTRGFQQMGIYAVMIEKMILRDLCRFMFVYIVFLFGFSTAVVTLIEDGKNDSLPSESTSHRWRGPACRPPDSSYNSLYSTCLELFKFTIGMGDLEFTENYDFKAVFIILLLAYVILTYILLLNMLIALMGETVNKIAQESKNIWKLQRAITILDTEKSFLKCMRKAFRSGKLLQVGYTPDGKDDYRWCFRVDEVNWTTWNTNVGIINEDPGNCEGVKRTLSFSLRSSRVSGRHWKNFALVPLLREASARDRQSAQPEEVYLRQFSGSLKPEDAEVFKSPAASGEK

potentiation, inactive:
COc1cccc(C(=O)c2sc3nc(-c4ccccc4)cc(C(F)(F)F)c3c2N)c1 -4.5%
N#Cc1ccccc1S(=O)(=O)N1CCN(Cc2c(O)ccc3ccccc23)CC1 0.42%
Cc1ccsc1C(=O)NCCc1ccco1 -5.45%
O=C(Nc1ccccc1F)c1ccc(S(=O)(=O)N2CCCCCC2)cc1 -21.7%
Cn1c(N)c(C(=O)COC(=O)/C=C/c2cccc(C(F)(F)F)c2)c(=O)n(C)c1=O -32.4%
COc1ccccc1C(=O)Nc1ccc(C)c(S(=O)(=O)N2CCCCC2)c1 -33.7%
COc1ccc(S(=O)(=O)N2CCN(c3ccc(F)cc3)CC2)cc1-c1noc(C)n1 -6.85%
O=C(CN1CCN(S(=O)(=O)c2ccc(Cl)s2)CC1)N1CCCCC1 -6.4%
CCOc1cccc2cc(C(=O)OCC(=O)Nc3c(C)cccc3CC)c(=O)oc12 -5.16%
CCNC(=O)N1CCN(S(=O)(=O)c2ccc3c(c2)OCCCO3)CC1 4.26%
CC(C)n1ncc2c(C(=O)NCc3ccccc3CN(C)C)cc(C3CC3)nc21 3.73%
CC(C)C(C)NC(=O)COc1ncnc2ccccc12 (stereo not given) 5.13%
O=C(NCc1ccccc1CN1CCCC1)c1cccc(S(=O)(=O)Nc2ccc(F)cc2)c1 -2.77%
CN1CCN(C2=NCCO2)CC1 -4.44%
Cc1ccc(NC(=O)Cn2c(C)csc2=O)cc1 15%
O=C(NCc1ccccc1CN1CCCC1)C1CCN(S(=O)(=O)c2ccc(Cl)cc2)CC1 1.5%
COc1ccc(NC(=O)CC2SC(N3CCCCC3)=NC2=O)cc1OC (stereo not given) 1.27%
Nc1cc(N)nc(SCC(=O)Nc2cccc(S(=O)(=O)N3CCCCC3)c2)n1 0.644%
Cc1csc2nc(COC(=O)c3cccc(N(C)C)c3)cc(=O)n12 15%
CC(C)Oc1ccc(C(=O)NCC(=O)Nc2ccc3c(c2)CCC3)cc1 -17.6%
O=c1ccc2c(-c3ccccc3S(=O)(=O)O)c3ccc(O)c(O)c3oc-2c1O 12.9%
CCOC(=O)c1cc(OC(=O)c2ccccc2Cl)n(-c2ccccc2)n1 0.753%
COc1ccccc1NC(=O)COC(=O)COc1ccccc1F 3.99%
CC(C)Cc1nnc(NC(=O)CCNC(=O)c2ccccc2Cl)s1 6.33%
COc1ccc(CN2CCN(C(=O)c3cc(C4CC4)nn3-c3ccccc3)CC2)cc1F 1.31%
Cc1cc(C(=O)COc2ccc(Br)cc2F)c(C)n1C1CC1 -6.81%
CCOc1ncccc1C(=O)OCC(=O)c1c[nH]c2ccccc12 3.1%
COc1cc(OC)c(C(=S)N2CCCC2)cc1OC -20.3%
CCCCn1nc(C(=O)Nc2cccc(C(=O)NC3CC3)c2)c2ccccc2c1=O -5.5%
Cc1cccc(OCCC(=O)OCc2csc(CC(=O)Nc3ccccc3C)n2)c1 -3.33%
O=C(Nc1ccccn1)C1CCN(S(=O)(=O)c2ccc3c(c2)OCCO3)CC1 1.92%
Cc1cc(C(=O)Nc2nnc(C3CC3)s2)c(C)s1 9.37%
CC(C)c1ccc(/C=C/C(=O)NCCCN2CCOCC2)cc1 -19.8%
COc1ccc(NC(=O)CN(C)C(=O)c2cc(C3CC3)nn2-c2ccccc2)cc1 14.7%
Cc1ccc(NC(=S)N(CCCN2CCC(C)CC2)Cc2ccco2)cc1 8.22%
CC(C)c1ccc(S(=O)(=O)N2CCN(C(C)C(=O)NC3CCCC3)CC2)cc1 (stereo not given) -15.2%
O=C(OCC(=O)N1CCOCC1)c1ccc2ccccc2c1 17.8%
CCN(CC(=O)Nc1c(F)cccc1F)C(=O)c1cnc(C)cn1 -6.22%
COc1ccc(-c2cc(C(=O)NCCCN3CCCC3=O)c3ccccc3n2)cc1OC -7.67%
O=C(Nc1ccc2c(c1)OCCO2)C1CCCC1 -1.56%
CCN(c1ccccc1)S(=O)(=O)c1cccc(C(=O)NCc2ccccc2CN2CCOCC2)c1 -5.32%
COc1cccc(-n2c(SCC(=O)NC3CCS(=O)(=O)C3)nc3ccccc3c2=O)c1 (stereo not given) 7.53%
Cc1ccc(-n2nc(C)c(C(=O)O)c2-n2cccc2)cc1 21.9%
O=S(=O)(Nc1ccc2nc(N3CCOCC3)sc2c1)c1ccccc1 15.8%

potentiation, active:
Cc1ccc(NC(=S)N(Cc2ccco2)C(C)c2cccs2)cc1 (stereo not given) 141%
